Most compounds without a hit are left out; they make up all but 3% or so of the library.
KKLEB tox = cytotoxicity in KKLEB CF airway cells, primary screen, cytotoxicity control for CF NF-kB inhibitor project, cell-based, uHTS, fluorescence assay plates | AID 602141, 2011 | actives 0.36% (n = 360,000) | KKLEB CF airway cells viability, ATPlite luminescence, overnight; hits give low values; cells stimulated with P. aeruginosa culture filtrate | activity change (cytotoxicity), % at 5 µM;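 active means corrected activity change at or below -50% at 5 µM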
ABHD5 PLIN5 PPI = ABHD5-PLIN5 interaction inhibitors, primary screen, cell lysate, split luciferase complementation, luminescence | Perilipin-5 (Homo sapiens) + 1-acylglycerol-3-phosphate O-acyltransferase ABHD5 (Homo … | Split G. princeps luciferase complementation, 4 h | inhibition, % at 4 µM | actives 0.78% (n = 360,000) | AID 602281, 2012;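 active means inhibition above the mean inhibition across every tested compound plus 3 SD, cut at about 22% in these data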;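 further: 0% = DMSO only wells and the 100% control is not disclosed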
Target sequence (Q00G26 whole entry, looked up): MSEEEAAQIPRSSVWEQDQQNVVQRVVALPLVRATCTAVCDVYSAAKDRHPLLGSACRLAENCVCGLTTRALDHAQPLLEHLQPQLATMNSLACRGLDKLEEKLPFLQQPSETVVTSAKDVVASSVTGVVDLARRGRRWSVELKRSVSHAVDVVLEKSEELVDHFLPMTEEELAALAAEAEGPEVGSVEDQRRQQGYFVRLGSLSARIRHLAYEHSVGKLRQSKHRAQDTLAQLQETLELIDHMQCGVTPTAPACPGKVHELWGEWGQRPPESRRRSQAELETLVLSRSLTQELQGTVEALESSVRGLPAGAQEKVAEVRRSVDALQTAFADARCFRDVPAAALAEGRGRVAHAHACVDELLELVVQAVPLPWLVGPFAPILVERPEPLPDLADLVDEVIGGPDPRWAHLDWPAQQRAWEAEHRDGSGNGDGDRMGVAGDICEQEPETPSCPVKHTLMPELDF
Target sequence (Q8WTS1 whole entry, looked up): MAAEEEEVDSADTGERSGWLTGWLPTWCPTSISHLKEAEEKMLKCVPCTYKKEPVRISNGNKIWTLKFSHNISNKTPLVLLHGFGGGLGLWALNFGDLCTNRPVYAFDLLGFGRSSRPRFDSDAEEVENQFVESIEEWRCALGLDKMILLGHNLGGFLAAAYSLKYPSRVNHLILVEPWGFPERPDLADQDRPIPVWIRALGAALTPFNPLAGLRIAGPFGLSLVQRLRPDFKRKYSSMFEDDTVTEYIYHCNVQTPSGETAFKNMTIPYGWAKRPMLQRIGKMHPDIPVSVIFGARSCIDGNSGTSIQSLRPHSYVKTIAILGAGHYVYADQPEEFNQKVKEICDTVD
CF NFkB block = inhibitors of PAF-induced NF-kB signaling, primary screen, cell-based, GFP fluorescence, uHTS; KKLEB NF-kB-GFP reporter, GFP fluorescence overnight; inhibition, % at 5 µM; actives 0.86% (n = 360,000); AID 588850, 2011;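 active means at least 50% inhibition at 5 µM, scaled per plate between neutral and stimulator controls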;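 further: PAF is a Pseudomonas aeruginosa culture filtrate used as stimulus; plate controls were PAF-stimulated DMSO wells for no effect and unstimulated DMSO wells for full effect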
MITF TRPM1 inh = inhibitors of MITF-dependent TRPM1 promoter reporter, primary screen, cell-based, SK-MEL-5, single point, luciferase. SK-MEL-5 TRPM1 promoter luciferase, 24 h. inhibition, % at 12.5 µM. actives 0.83% (n = 330,000). AID 488899, 2010;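 active means mean inhibition across replicates of 60% or more, whatever share of single replicates reaches that level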
HIF-2a inh = HIF-2a reporter inhibitors, primary screen, luminescence, 786-0 RCC cells. 786-0 RCC cells HIF-2a reporter, luciferase luminescence, overnight. inhibition, % at 18.8 µM. actives 0.72% (n = 360,000). AID 624352, 2012;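 active means inhibition of the luminescence signal of 40% or more relative to plate controls, in a single-dose primary screen at 18.75 µM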
Peg3 prom inh = Peg3 promoter-driven luciferase inhibitors, primary screen, cell-based, HeLa, luciferase luminescence; HeLa PEG-Prom luciferase reporter, overnight; inhibition, % at 20 µM; actives 1.7% (n = 360,000);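 active means inhibition of at least 50% at 20 µM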
CF NFkB inh conf = inhibitors of PAF-induced NF-kB signaling, retest, confirmation, cell-based, GFP fluorescence, single concentration | shares compounds with CF NFkB block | KKLEB CF airway cells, overnight | inhibition, % at 5 µM | actives 64% (n = 1,300) | AID 602472, 2012; in the data active means inhibition above about 40%;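 further: stimulus PAF is a Pseudomonas aeruginosa filtrate and not platelet activating factor; plate controls were DMSO wells with stimulus for no effect and unstimulated DMSO wells for full effect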
Active calls of the source: *; . = no result shown.

SMILES | KKLEB tox | ABHD5 PLIN5 PPI | CF NFkB block | MITF TRPM1 inh | HIF-2a inh | Peg3 prom inh | CF NFkB inh conf
CCOC(=O)c1[nH]c2c(c1C)C(=O)CC(c1ccco1)C2 (stereo not given) | -19 | 13 | 57* | 21 | 10 | -27 | 80*
COc1ccc2c(=O)cc(-c3ccncc3)oc2c1OC | 2 | -3 | 59* | 14 | 27 | 89* | 77*
COc1cc(OC)cc(C(=O)NC(=S)NNC(=O)[C@H]2C[C@@H]2c2ccccc2)c1 | -4 | -10 | 19 | 9 | 9 | 28 | .
COCCn1c(SC(C)C(=O)Nc2ncc(Cl)cc2Cl)nc2ccccc21 (stereo not given) | -10 | 4 | 22 | 10 | -16 | 14 | .
Cc1ccc(-c2noc(CN(C)C(=O)c3ccc(Br)o3)n2)cc1 | -14 | -8 | 9 | -1 | -61 | -8 | .
CCc1ccc(/C=C2\SC(=S)N(CCCC(=O)Nc3ccc(C(=O)O)cc3)C2=O)cc1 | 7 | -4 | 8 | 3 | -34 | -9 | .
Cc1nc([N+](=O)[O-])c(Br)n1CC(=O)c1ccc(Br)cc1 | -42 | 20 | 53* | 32 | 35 | 38 | 11
CCCCCCc1nc2nc(Cl)c(Cl)nc2[nH]1 | 16 | 0 | 60* | . | -55 | -14 | 32
COc1ccc(C2=C(N)c3ccccc3C2=O)cc1 | -13 | 3 | -9 | -58 | -316 | -246 | .
CC(OC(=O)CCc1ccccc1)C(=O)Nc1ccc(Cl)cn1 (stereo not given) | 16 | 7 | -14 | -4 | 12 | -6 | .
CCOc1ccccc1C(=O)N/N=C/c1coc2ccc(C)cc2c1=O | -31 | 0 | 71* | 12 | 23 | 7 | 13
COc1ccc(COC(=O)C2=C(C)NC(=O)NC2c2ccc(OC)cc2)cc1 (stereo not given) | 8 | -8 | 53* | -5 | 26 | 34 | 51*
CC1C(c2ccccc2)OCCN1C(=S)Nc1ccc(S(=O)(=O)N2CCCCC2)cc1 (stereo not given) | -1 | 0 | 58* | . | 16 | 20 | 60*
CCCC(=O)N1CCN(c2ccc(NC(=O)c3ccc([N+](=O)[O-])o3)cc2Cl)CC1 | -36 | 0 | 74* | 91* | 90* | 111* | 35
O=C(CSc1ncnc2c1nnn2Cc1ccccc1)NC1CCCC1 | -5 | -1 | 16 | -9 | 17 | 5 | .
CS(=O)(=O)c1ccc2nc(NC(=O)Nc3cccc(Cl)c3)sc2c1 | -32 | 3 | 64* | -37 | -134 | -60 | 66*
COc1cc(-c2cc(C(=O)Nc3ccc(S(=O)(=O)NCc4ccco4)cc3)c3ccccc3n2)cc(OC)c1OC | 8 | 8 | 64* | 10 | 11 | 58* | 98*
Cc1ccc(C(=O)CN(CCCC(N)=O)S(=O)(=O)c2ccc([N+](=O)[O-])cc2)cc1 | 12 | 2 | -25 | 6 | -12 | -1 | .
CCC(=O)N1CCCc2cc(S(=O)(=O)CCC(=O)Nc3ccccc3C)ccc21 | 9 | 1 | -7 | 11 | 4 | 3 | .
Cc1ccc([N+](=O)[O-])cc1S(=O)(=O)Nc1ccc(C(=O)NCC2CCCO2)cc1 (stereo not given) | -11 | 3 | 29 | -6 | 1 | -5 | .
CCCCOCC(O)Cn1c(C)nc2ccccc21 (stereo not given) | -2 | 8 | -13 | 10 | 2 | 2 | .
CN(CC(=O)Nc1cccc(F)c1)C(=O)c1ccccc1-n1cnnn1 | -7 | 16 | 19 | 2 | 2 | 18 | .
Cc1c(C=O)c(C=O)c(C)n1Cc1ccccc1 | -48 | 3 | 53* | 45 | -18 | 41 | 66*
O=C1/C(=C\c2ccccc2)SC(=S)N1CCC(=O)N1CCCCC1CCO (stereo not given) | 15 | -1 | 3 | -12 | 2 | 16 | .
Cn1c(N)c(C(=O)CSc2ccc3c(c2)OCCO3)c(=O)n(C)c1=O | 0 | -4 | 12 | -4 | -52 | -33 | .
SMILES | KKLEB tox | ABHD5 PLIN5 PPI | CF NFkB block | MITF TRPM1 inh | HIF-2a inh | Peg3 prom inh | CF NFkB inh conf
COC(=O)[C@]12CCCCC=C1N(CCC1=CCCCC1)C(=O)[C@H](CC(=O)NCCCCc1ccccc1)C2 | . | 9 | . | . | 7 | . | .
COc1ccc(CCNC(=O)c2cccc([N+](=O)[O-])c2)cc1OC | 6 | 5 | 62* | -7 | 29 | 7 | 22
CC1C(=O)N(Cc2cn(Cc3ccco3)nn2)CCS(=O)(=O)N1Cc1ccc(-c2ccccc2C(F)(F)F)cc1 (stereo not given) | -23 | 7 | 66* | . | -16 | 18 | 52*
COc1ccc(S(=O)(=O)n2nc(-c3cc(OC)c(OC)c(OC)c3)cc2N)cc1OC | -2 | -1 | 0 | 8 | 8 | 5 | .
CC(=O)Nc1ccc(N(C(=O)CNC(=O)c2cccs2)C(C(=O)NC(C)(C)C)c2ccccc2)cc1 (stereo not given) | 0 | 3 | 4 | 2 | 19 | 12 | .
Cn1ncc(N=Cc2ccc([N+](=O)[O-])cc2)c1C(=O)Nc1ccccc1 | 3 | -3 | -20 | 29 | 10 | 21 | .
Cc1ccc(/C=[N+](\[O-])c2ccc(N(C)C)cc2)c2nsnc12 | -24 | -21 | 68* | 7 | 21 | -158 | -68
O=C(NCCc1ccc(F)cc1)c1coc(=O)c(Br)c1 | 18 | 2 | 81* | 16 | 13 | 48 | 83*
COC(=O)COc1ccc(-n2cnnn2)cc1 | -7 | 8 | 8 | 11 | 2 | 8 | .
CSc1cccc(NC(=S)N(CCCN2CCC(C)CC2)Cc2cccs2)c1 | 14 | 2 | -23 | 2 | 14 | -2 | .
O=c1oc2ccc(Br)cc2cc1S(=O)(=O)c1ccc(F)cc1 | -7 | 12 | 58* | 9 | -21 | 50* | 22
Cc1c(Cl)cccc1NC(=O)COC(=O)c1c2c(nc3ccccc13)CCN(Cc1ccccc1)C2 | -22 | 0 | 62* | 0 | 17 | 60* | 76*
COc1ccc(C(=O)Nc2ccc3c(c2)C(=O)c2ccccc2C3=O)cc1OC | -2 | 2 | -4 | -9 | -51 | -62 | .
